Measurements reported in PubChem BioAssay AID1476 (National Center for Advancing Translational Sciences (NCATS), 2009).
Hit rate of the full screen: of about 200,000 compounds, about 4,500 (2.2%) were called active. Inconclusive results (about 12%) are left out. For the sample, actives were picked, then their nearest neighbours and some compounds at random. Unmarked numbers belong to inactive results. Calls follow the shape of the dose curve; as a rule, active = well fitted inhibition curve with a large enough effect; inconclusive = small, poorly fitted or top-dose-only effect, or effect the other way; inactive = flat fitted curve, though single readings scatter.

Target: Cruzipain (Trypanosoma cruzi) (UniProt P25779)
Sequence (P25779 123-467 limits assumed): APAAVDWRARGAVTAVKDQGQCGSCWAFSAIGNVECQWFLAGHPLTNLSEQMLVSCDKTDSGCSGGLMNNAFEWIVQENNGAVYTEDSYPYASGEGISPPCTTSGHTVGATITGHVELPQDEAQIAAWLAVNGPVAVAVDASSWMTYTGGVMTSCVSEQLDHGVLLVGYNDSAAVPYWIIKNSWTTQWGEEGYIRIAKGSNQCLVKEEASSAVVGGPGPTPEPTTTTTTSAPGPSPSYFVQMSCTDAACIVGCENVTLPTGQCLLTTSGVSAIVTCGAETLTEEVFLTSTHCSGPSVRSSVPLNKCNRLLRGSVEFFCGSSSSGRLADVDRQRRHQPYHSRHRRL
Assay: qHTS Assay for Promiscuous and Specific Inhibitors of Cruzain (without detergent); also: nearly all actives have a fitted effect of over 40% in size;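 as to max response, negative = inhibition: plate controls were enzyme without inhibitor for no effect and buffer without enzyme for full effect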
Settings: purified cruzain, Z-FR-AMC fluorescence, no detergent
In short: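 Purified cruzain at 1.5 nM, pre-incubated 15 min with compound at room temperature in 100 mM sodium acetate pH 5.5, 5 mM DTT, 0.00005% Triton X-100. Reaction started with 2 uM Z-FR-AMC; AMC fluorescence increase over 60 s gives rate.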
Potency is read from the fitted curve at half-maximal effect.

SMILES | max response, negative = inhibition | Potency
COc1ccccc1OCCNc1cc(N2CCOCC2)ccc1[N+](=O)[O-] | 26.2% | –
CC(=O)c1c(O)c(C)c(O)c(Cc2c(O)c3c(c(C(=O)/C=C\c4ccccc4)c2O)OC(C)(C)C=C3)c1O | 23.6% | –
CCS(=O)(=O)N1CCc2cc(C(=O)N3CCN(c4ccccc4OC)CC3)ccc21 | -11.9% | –
CC(=O)Nc1c(C)nn(-c2ccccc2)c1N1CCC(C(=O)Nc2cc(Cl)ccc2C)CC1 | -5.38% | –
O=C(Cc1ccc(-c2ccccc2)cc1)NC(c1ccccc1)c1ccccc1 | – | 25.1 µM (active)
O=c1nc2s/c(=C\c3ccco3)c(=O)n2nc1Cc1ccccc1 | – | 25.1 µM (active)
CCC(=O)N1CCc2cc(S(=O)(=O)NC(C(=O)Nc3ccc(C(C)=O)cc3)C(C)C)ccc21 (stereo not drawn) | -5.8% | –
Cc1ccc(C)n1-c1nnc(N2CCC(C(=O)NCc3ccc(F)cc3)CC2)s1 | 5.22% | –
O=C1CN(c2nc(-c3ccccc3)c3cc(Br)ccc3n2)c2ccccc2N1 | – | 12.6 µM (active)
COc1ccc(CCNc2ncnc3onc(-c4ccc(Cl)cc4)c23)c(OC)c1 | -2.97% | –
COc1ccc(-n2c(SCC(=O)Nc3ccc(Cl)c(C)c3)nc3n[nH]c(C)c3c2=N)cc1 | -5.01% | –
Cc1ccc(C)c(NC(=O)C(OC(=O)c2ccc(C)s2)c2ccccc2)c1 (stereo not drawn) | 12.2% | –
Cc1ccc(NC(=O)C2CCCN2S(=O)(=O)c2cccc3cccnc23)c(C)c1 (stereo not drawn) | -5.43% | –
CCCNC(=O)CCC(=O)N1Cc2ccccc2Oc2ncccc21 | -4.94% | –
COc1ccc(C2CC(c3cccs3)=Nc3ccccc3S2)cc1OC (stereo not drawn) | 13.4% | –
COc1ccc(OC)c(NC(=O)Cn2c(=O)n(Cc3ccccc3)c(=O)c3ccccc32)c1 | -9.43% | –
Cc1ccc(CCNC(=O)c2ccc(CNS(=O)(=O)c3ccc(C)cc3)cc2)cc1 | -23% | –
CC(=O)c1ccc(NC(=O)CSc2nnc(NC(=O)Nc3ccccc3)s2)cc1 | 10.4% | –
O=C(CC(NCc1cccnc1)C(=O)O)Nc1ccc(O)cc1 (stereo not drawn) | 7.85% | –
CCCc1cc(=O)[nH]c(SCC(=O)OCc2ccccc2)n1 | -0.512% | –
Cc1ccc(-n2ncc(C(=O)N(C)Cc3ccccc3)c2-n2cccc2)cc1 | 19.8% | –
C=CCN1C(=O)C(O)(CC(=O)c2ccc(Cl)cc2)c2ccccc21 (stereo not drawn) | – | 12.6 µM (active)
Cc1ccc(Cn2cc(CCC(=O)NCc3ccc(OC(C)C)cc3)c3ccccc32)cc1 | 6.72% | –
